Values without a mark were called inactive. Results filed as inconclusive are left out. Where a call stands in place of a potency, no number is given. Calls of active or inactive are those of the source. Calls follow the shape of the dose curve; as a rule, active = well fitted curve in the direction sought with a large enough effect; inconclusive = small, poorly fitted or top-dose-only effect, or another doubt; inactive = no such curve, though single readings can be large; an effect the other way counts as inactive or inconclusive.
Experiments:
[1] = tested on: Zika virus NS2B-NS3 protease (linked construct); assay: Primary screen NINDS Rhodamine qHTS for Zika virus inhibitors (AID 1347160); also: nearly all actives have a fitted effect of over 55% in size
Outline: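 Rhodamine110-peptide cleavage (1.5 µM substrate) by 25 nM linked NS2B-NS3 enzyme at pH 8.0 (Tris, Tween 20), after 15 min RT preincubation with compounds; 15-min fluorescence change normalized to controls and Hill-fitted.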

[2] = Primary qHTS for inhibitors of nuclear receptor binding SET domain protein 2 (NSD2) in an isogenic RCH-ACV NSD2 p.E1099K mutant (9B) (AID 1645876); also: nearly all actives have a fitted effect of over 70% in size; also: potency is read from the fitted curve at half-maximal effect
[3] = target: Glutathione peroxidase 1 (Homo sapiens) (UniProt P07203); assay: Primary qHTS Assay for Inhibitors of Recombinant Selenoprotein Glutathione Peroxidase 1 (GPX1) (AID 1845191); also: nearly all actives have a fitted effect of over 65% in size
Chain of Glutathione peroxidase 1 (Homo sapiens) (P07203 whole entry, looked up): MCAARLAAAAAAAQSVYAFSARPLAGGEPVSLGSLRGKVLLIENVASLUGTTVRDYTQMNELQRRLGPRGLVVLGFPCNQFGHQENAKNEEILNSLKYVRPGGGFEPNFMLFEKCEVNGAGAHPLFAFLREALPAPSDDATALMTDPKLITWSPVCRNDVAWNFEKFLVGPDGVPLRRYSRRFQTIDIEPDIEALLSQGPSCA
Outline: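 NADPH consumption tracked by fluorescence at 340/450 nm between t=0 and t=15 min, room temperature. Final mix: 10 nM GPX1, 100 nM glutathione reductase, 1 mM GSH, 0.5 mM NADPH, 0.5 mM cumene hydroperoxide, 0.01% BSA; 30 min compound–enzyme preincubation.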

[4] = target: Phospholipid hydroperoxide glutathione peroxidase GPX4 (Homo sapiens) (UniProt P36969); assay: Primary qHTS Assay for Inhibitors of Recombinant Selenoprotein Glutathione Peroxidase 4 (GPX4) (AID 1845192); also: nearly all actives have a fitted effect of over 65% in size
Chain of Phospholipid hydroperoxide glutathione peroxidase GPX4 (Homo sapiens) (P36969 whole entry, looked up): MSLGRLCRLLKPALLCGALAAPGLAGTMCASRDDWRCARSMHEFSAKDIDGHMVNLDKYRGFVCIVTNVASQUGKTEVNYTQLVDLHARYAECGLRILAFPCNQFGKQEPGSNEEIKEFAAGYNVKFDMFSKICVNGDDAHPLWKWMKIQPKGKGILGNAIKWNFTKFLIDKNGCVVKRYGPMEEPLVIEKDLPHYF
Outline: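 NADPH consumption followed by fluorescence at 340/450 nm, t=0 and after 15 min at room temperature. Reaction started with cumene hydroperoxide (0.5 mM final) after 30 min compound–GPX4 preincubation; final 200 nM GPX4, 100 nM GR, 1 mM GSH, 0.5 mM NADPH.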

[5] = target: Luciferin 4-monooxygenase (Photinus pyralis) (UniProt P08659); assay: Primary firefly luciferase (FLuc) qHTS assay for identification of artifact compounds. (AID 1845220); conditions: outcome: dose series up to 54.1 µM unless noted; also: nearly all actives have a fitted effect of over 60% in size
Outline: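 Compounds sat 15 min at room temperature with 10 uM luciferin and 10 uM ATP (pH 7.6 Tris acetate). Firefly luciferase (10 nM final) was then added, and luminescence was read 5 min later. Data normalized to no-enzyme and DMSO controls were Hill-fitted.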

[6] = Primary fluorescence-based thiol-reactive (MSTI) qHTS assay for identification of artifact compounds. (AID 1845221); also: nearly all actives have a fitted effect of over 65% in size; also: potency is read from the fitted curve at half-maximal effect
Outline: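 Compounds were incubated 1 h at room temperature in the dark with the MSTI probe (4 uM) in PBS pH 7.4, 2% DMSO. Signals were normalized between Acetyl-MSTI and MSTI.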

[7] = tested on: Nanoluciferase (engineered Oplophorus gracilirostris luciferase); assay: Primary Nanoluciferase (NLuc) qHTS assay for identification of artifact compounds. (AID 1845222)
Outline: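 Luminescence from secreted NLuc (filtered, 1:55-diluted S16 cell medium) read 5 min after Nano-Glo substrate; compounds preincubated 15 min, RT. Hill fits of inhibition normalized to DMSO and no-enzyme.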

CRL-7250 = normal cell line; assay: Cytotoxic Profiling of Annotated Libraries Using Quantitative High-Throughput Screening (AID 1296008); conditions: Five cell lines viability, CellTiter-Glo ATP luminescence, 48-72 h; max response: stronger effect = lower value; also: nearly all actives have a fitted effect of over 60% in size; also: potency is read from the fitted curve at half-maximal effect
Outline: (§1)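 Cytotoxicity was measured as CellTiter-Glo ATP luminescence, read after 10 min at room temperature. Compound treatment of the cells lasted 48 or 72 hr at 37 degrees Celsius in a qHTS format.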

HEK293 = assay: as above; conditions: Five cell lines viability, CellTiter-Glo ATP luminescence, 48-72 h; max response: stronger effect = lower value
Outline: as §1

HaCat = assay: as above; conditions: Five cell lines viability, CellTiter-Glo ATP luminescence, 48-72 h; max response: stronger effect = lower value
Outline: as §1

KB-3-1 = assay: as above; conditions: Five cell lines viability, CellTiter-Glo ATP luminescence, 48-72 h; max response: stronger effect = lower value
Outline: as §1

C33A = assay: Primary qHTS to identify gynecologic anti-cancer compounds using libraries of approved drugs and bioactive compounds (AID 1345084); conditions: Gynecologic cancer cell panel viability, ATPlite luminescence, 48 h; series mostly up to 57.5 µM; also: nearly all actives have a fitted effect of over 55% in size; also: potency is read from the fitted curve at half-maximal effect
Outline: (§2)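 Luminescence from the ATPlite ATP-monitoring reagent indicates viable cell number; lower signal means cytotoxicity. Cells received compound 16 h after seeding and were exposed for 48 h across five concentrations.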

CASKI = assay: as above; conditions: Gynecologic cancer cell panel viability, ATPlite luminescence, 48 h; series mostly up to 57.5 µM
Outline: as §2

Es-2 = assay: as above; conditions: Gynecologic cancer cell panel viability, ATPlite luminescence, 48 h; series mostly up to 57.5 µM
Outline: as §2

Hek293T = assay: as above; conditions: Gynecologic cancer cell panel viability, ATPlite luminescence, 48 h, control line for the selectivity index; series mostly up to 57.5 µM
Outline: as §2

OV90 = assay: as above; conditions: Gynecologic cancer cell panel viability, ATPlite luminescence, 48 h; series mostly up to 57.5 µM
Outline: as §2

PA-1 = assay: as above; conditions: Gynecologic cancer cell panel viability, ATPlite luminescence, 48 h; series mostly up to 57.5 µM
Outline: as §2

Tov-21-G = assay: as above; conditions: Gynecologic cancer cell panel viability, ATPlite luminescence, 48 h; series mostly up to 57.5 µM
Outline: as §2

Tov112D = assay: as above; conditions: Gynecologic cancer cell panel viability, ATPlite luminescence, 48 h; series mostly up to 57.5 µM
Outline: as §2

[8] = target: Calcium and integrin-binding protein 1 (Homo sapiens) (UniProt Q99828); assay: Primary qHTS for Identification of Calcium Integrin Binding Protein 1 (CIB1) Competitor (AID 1508620); also: potency is read from the fitted curve at half-maximal effect
Chain of Calcium and integrin-binding protein 1 (Homo sapiens) (Q99828 whole entry, looked up): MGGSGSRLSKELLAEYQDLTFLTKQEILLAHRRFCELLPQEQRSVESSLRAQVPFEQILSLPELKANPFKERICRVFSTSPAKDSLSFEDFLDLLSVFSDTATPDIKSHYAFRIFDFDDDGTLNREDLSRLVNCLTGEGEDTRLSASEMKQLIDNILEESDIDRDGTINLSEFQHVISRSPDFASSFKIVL
Outline: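 CIB1-GST (1 uM final) and compound incubated 15 min at room temperature before adding FITC-alphaIIb peptide tracer (100 nM final). Competition for binding read by fluorescence polarization (ex 480, em 540) after another 15 min at room temperature.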

C/C=C1/CN2CC[C@]34C(=Nc5ccc(OC)cc53)C2C[C@@H]1C4(CO)C(=O)OC (some centres undefined)
Potency [1]: inactive
Potency [2]: inactive
Potency [3]: inactive
Potency [4]: inactive
outcome [5]: inactive
Potency [6]: inactive
Potency [7]: inactive
max response (CRL-7250): 0.729%
max response (HEK293): 4.62%
outcome (HaCat): inactive
max response (KB-3-1): 0.853%
Potency (C33A): inactive
Potency (CASKI): inactive
Potency (Es-2): inactive
Potency (Hek293T): inactive
Potency (OV90): inactive
Potency (PA-1): inactive
Potency (Tov-21-G): inactive
Potency (Tov112D): inactive

COC(=O)C1=COC(C)C2CN3CCC4(C(=O)Nc5ccccc54)C3CC12 (centres undefined)
Potency [1]: inactive
Potency [2]: inactive
Potency [3]: inactive
outcome [5]: inactive
Potency [6]: inactive
Potency [7]: inactive
max response (CRL-7250): -2.61%
max response (HEK293): -24%
max response (HaCat): 2.66%
max response (KB-3-1): -8.2%
Potency (C33A): inactive
Potency (CASKI): inactive
Potency (Es-2): inactive
Potency (Hek293T): inactive
Potency (OV90): inactive
Potency (PA-1): inactive
Potency (Tov-21-G): inactive
Potency (Tov112D): inactive

Cc1c(Cl)c(OCC(=O)N2CCN(C)CC2)nc2sc(C(=O)NC3CC3)c(N)c12
Potency [1]: inactive
Potency [8]: inactive
Potency [2]: inactive
Potency [3]: inactive
Potency [4]: inactive
outcome [5]: inactive
Potency [6]: inactive
Potency [7]: inactive
max response (CRL-7250): -0.463%
max response (HEK293): -7.33%
max response (HaCat): -0.624%
outcome (KB-3-1): inactive
Potency (C33A): inactive
Potency (CASKI): inactive
Potency (Es-2): inactive
Potency (Hek293T): inactive
Potency (OV90): inactive
Potency (PA-1): inactive
Potency (Tov-21-G): inactive
Potency (Tov112D): inactive

NC(=O)c1ncn2c1CN=C(c1ccccc1Br)c1cc(F)ccc1-2
Potency [1]: inactive
Potency [8]: inactive
Potency [2]: inactive
Potency [3]: inactive
outcome [5]: inactive
Potency [6]: inactive
Potency [7]: inactive
max response (CRL-7250): -2.22%
max response (HEK293): 0.36%
max response (HaCat): -12.6%
max response (KB-3-1): 5.47%
Potency (C33A): inactive
Potency (CASKI): inactive
Potency (Es-2): inactive
Potency (Hek293T): inactive
Potency (OV90): inactive
Potency (PA-1): inactive
Potency (Tov-21-G): inactive
Potency (Tov112D): inactive

C=CCN1CCC2(C)c3cc(O)ccc3C[C@H]1[C@H]2C
Potency [1]: inactive
Potency [8]: inactive
Potency [2]: inactive
Potency [4]: inactive
outcome [5]: inactive
Potency [6]: inactive
Potency [7]: inactive
max response (CRL-7250): -1.35%
max response (HEK293): -5.37%
max response (HaCat): -10.4%
max response (KB-3-1): 1.41%
Potency (C33A): inactive
Potency (CASKI): inactive
Potency (Es-2): inactive
Potency (Hek293T): inactive
Potency (OV90): inactive
Potency (PA-1): inactive
Potency (Tov-21-G): inactive
Potency (Tov112D): inactive

Oc1ccc2c3c1O[C@H]1c4[nH]c5c(N=C=S)cccc5c4C[C@@]4(O)[C@@H](C2)N(CC2CC2)CC[C@]314
Potency [1]: inactive
Potency [3]: inactive
Potency [4]: inactive
outcome [5]: inactive
Potency [6]: inactive
Potency [7]: inactive
max response (CRL-7250): 1.1%
max response (HEK293): -0.6%
outcome (HaCat): inactive
max response (KB-3-1): -18.9%
Potency (C33A): inactive
Potency (CASKI): inactive
Potency (Es-2): inactive
Potency (Hek293T): inactive
Potency (OV90): inactive
Potency (PA-1): inactive
Potency (Tov-21-G): inactive
Potency (Tov112D): inactive

CCC(C)(O)C1(C(=O)O)COC(=O)C1 (centres undefined)
Potency [1]: inactive
Potency [8]: inactive
Potency [2]: inactive
Potency [3]: inactive
Potency [4]: inactive
outcome [5]: inactive [at 86.2 µM]
Potency [7]: inactive
max response (CRL-7250): -3.51%
max response (HEK293): 0.689%
outcome (HaCat): inactive
outcome (KB-3-1): inactive
Potency (C33A): inactive
Potency (CASKI): inactive
Potency (Es-2): inactive
Potency (Hek293T): inactive
Potency (OV90): inactive
Potency (PA-1): inactive
Potency (Tov-21-G): inactive
Potency (Tov112D): inactive

COc1ccc2c3c4n(c2c1)[C@@H](C=C(C)C)OOC(C)(C)C[C@@H]4N1C(=O)[C@@H]2CCCN2C(=O)[C@]1(O)[C@H]3OCC=C(C)C
Potency [1]: inactive
Potency [8]: inactive
Potency [2]: inactive
Potency [3]: inactive
Potency [4]: inactive
outcome [5]: inactive
Potency [6]: inactive
Potency [7]: inactive
outcome (CRL-7250): inactive
max response (HEK293): -3.84%
max response (HaCat): -11%
max response (KB-3-1): 8.3%
Potency (C33A): inactive
Potency (CASKI): inactive
Potency (Es-2): inactive
Potency (Hek293T): inactive
Potency (OV90): inactive
Potency (PA-1): inactive
Potency (Tov-21-G): inactive
Potency (Tov112D): inactive

CCC(C)/C=C(C)/C=C/C1=CC2=C(Cl)C(=O)C(C)(OC(C)=O)C(=O)C2=CO1 (centres undefined)
Potency [8]: inactive
Potency [2]: inactive
Potency [3]: inactive
Potency [4]: inactive
outcome [5]: inactive
Potency [6]: 1.31 µM (active)
Potency [7]: inactive
max response (CRL-7250): -20%
max response (HEK293): -69.1%
max response (HaCat): -66.3%
max response (KB-3-1): -15.5%
Potency (C33A): inactive
Potency (CASKI): inactive
Potency (Es-2): inactive
Potency (Hek293T): inactive
Potency (OV90): inactive
Potency (PA-1): inactive
Potency (Tov-21-G): inactive
Potency (Tov112D): inactive

C=C1[C@@H](C)[C@H]2[C@H](Cc3ccccc3)NC(=O)[C@]23OC(=O)/C=C/C(=O)CCC[C@@H](C)C/C=C/[C@H]3[C@@H]1O
Potency [1]: inactive
Potency [8]: 20 µM (active)
Potency [2]: 1.45 µM (active)
Potency [3]: inactive
Potency [4]: inactive
outcome [5]: inactive
Potency [6]: inactive
Potency [7]: inactive
Potency (CRL-7250): 1.64 µM (active)
Potency (HEK293): 1.84 µM (active)
Potency (HaCat): 20.6 µM (active)
Potency (KB-3-1): 5.8 µM (active)
Potency (CASKI): 15.8 µM (active)
Potency (Es-2): 14.1 µM (active)
Potency (Hek293T): 15.8 µM (active)
Potency (PA-1): 20 µM (active)
Potency (Tov-21-G): 15.8 µM (active)
Potency (Tov112D): 15.8 µM (active)

— PubChem BioAssay (NCATS)
